# From PubChem
# HP1b chromo inh: HP1-beta chromodomain-methylated histone interaction inhibition | Potency, µM (top dose mostly 114 µM), most hits filed as inhibitors | AlphaScreen HP1-beta / biotin-H3K9me3 peptide binding | AID 540317 | 0.56% of 390,000 active; also: nearly all actives have a fitted effect of over 70% in size
# Target sequence (P83916 whole entry, looked up): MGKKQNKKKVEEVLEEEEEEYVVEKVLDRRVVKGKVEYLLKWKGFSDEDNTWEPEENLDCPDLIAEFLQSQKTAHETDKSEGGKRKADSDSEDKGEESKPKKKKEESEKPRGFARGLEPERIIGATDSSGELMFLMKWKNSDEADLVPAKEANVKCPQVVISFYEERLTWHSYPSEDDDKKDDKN
#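 Compound inhibition of the preformed complex between 50 nM HP1-beta and 50 nM biotinylated H3K9me3 peptide was read by AlphaScreen. Buffer was PBS pH 7.4 with 0.01% Tween-20. Incubations ran 30 min at room temperature, with 10 ug/mL donor/acceptor beads.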
# L3MBTL1 inh: blocks human L3MBTL1. Q9Y468. AlphaScreen L3MBTL1–H3K9me1 peptide binding. Potency, µM (top dose mostly 57.1 µM), most hits filed as inhibitors. 0.66% of 230,000 active. AID 485360; also: nearly all actives have a fitted effect of over 60% in size
#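 L3MBTL1 50 nM + b-AHA-H3(1-15)K9me1 75 nM, 30 min RT; compound added, 30 min RT; streptavidin donor/Ni-chelate acceptor beads 10 ug/mL each final, 30 min RT dark; AlphaScreen read.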
# Sfp PPTase inh: blocks B. subtilis Sfp PPTase activity | Biochemical Sfp PPTase activity, qHTS | AID 1490 | Potency, µM, actives largely listed as inhibitors | 3.5% of 310,000 active;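 also: the enzyme is Sfp with the accession as filed and its product quenches rhodamine fluorescence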
#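 With Hepes-Na pH 7.6 buffer containing 10 mM MgCl2, Sfp (15 nM) modified BHQ-2-YbbR (12.5 uM) using rhodamine-CoA (5 uM). Two reads 30 minutes apart at 525/598 nm yielded each well's rate.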
# JMJD2A Tudor inh: blocks the human JMJD2A Tudor domain. O75164. AlphaScreen JMJD2A-Tudor / H3K4me3 peptide binding. Potency, µM (doses to about 114 µM), actives largely listed as inhibitors. 4.4% of 390,000 active. AID 504339; also: nearly all actives have a fitted effect of over 50% in size
# G9a inh: G9a (human) methyltransferase inhibition; Q96KQ7; Potency, µM (highest dose often 102 µM), most hits filed as inhibitors; G9a H3K9 monomethylation, AlphaScreen, 2 h; 8.8% of 350,000 active; also: nearly all actives have a fitted effect of over 75% in size
# Target sequence (Q96KQ7 913-1193 limits assumed): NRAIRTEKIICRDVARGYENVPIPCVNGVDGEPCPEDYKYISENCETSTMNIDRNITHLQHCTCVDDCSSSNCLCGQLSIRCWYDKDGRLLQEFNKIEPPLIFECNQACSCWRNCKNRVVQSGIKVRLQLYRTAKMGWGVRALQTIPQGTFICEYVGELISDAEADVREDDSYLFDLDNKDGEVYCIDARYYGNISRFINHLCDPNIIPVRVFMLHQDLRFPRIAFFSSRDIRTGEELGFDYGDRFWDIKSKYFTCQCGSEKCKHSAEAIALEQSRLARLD
#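 Signal arises when biotinylated H3K9 peptide, once monomethylated, bridges streptavidin donor and antibody-captured acceptor beads. Enzyme at 20 nM was preincubated 15 min with test compounds; peptide 500 nM and SAM 20 uM then reacted for 2 h.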
# BAZ2B inh: BAZ2B (human) inhibition. Q9UIF8. AlphaScreen BAZ2B-H3K14Ac peptide displacement. Potency, µM (doses to about 114 µM), most hits filed as inhibitors. 4.4% of 360,000 active; also: nearly all actives have a fitted effect of over 60% in size
#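 Multi-concentration screen (max 110 uM) measuring displacement of acetylated histone H3 peptide from BAZ2B by AlphaScreen, using 50 nM protein, 50 nM peptide and 10 ug/mL streptavidin donor plus Ni-chelate acceptor beads.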
# A number is an active result; - = inactive; ? = inconclusive; . = no result shown; ! = a repeat was not active; [ ] = remark or other dose. Shown are actives, neighbours in structure and some others; about 12% of the full set was active somewhere. Calls follow the shape of the dose curve; as a rule, active = well fitted curve in the direction sought with a large enough effect; inconclusive = small, poorly fitted or top-dose-only effect, or another doubt; inactive = no such curve, though single readings can be large; an effect the other way counts as inactive or inconclusive.
SMILES,HP1b chromo inh,L3MBTL1 inh,Sfp PPTase inh,JMJD2A Tudor inh,G9a inh,BAZ2B inh
CCOc1cc(CN2CCN(CCOCCO)CC2)ccc1OC,-,.,-,-,-,-
Cc1cccc(N2CC(C(=O)Nc3nnc(SCCC4OCCO4)s3)CC2=O)c1 (centres undefined),-,.,-,?,22µM,-
NS(=O)(=O)c1cc([C@@]2(O)NC(=O)c3ccccc32)ccc1Cl,.,.,-,.,-[21.5 µM],.
CCOC(=O)c1c(C)[nH]c(N=Nc2ccc(C)cc2C)c1C,22µM,?,?,50µM,45µM,14µM
CCOCCCn1c(-c2ccc(Cl)cc2)n[nH]c1=S,-,.,-,4µM,1.8µM,-
COc1ccc(Cn2cc(C(=O)c3ccc(Cl)cc3)c(=O)c3cc4c(cc32)OCO4)cc1,-,.,.,-,-,-
Cc1ccc(C(=O)C2=C(O)C(=O)N(Cc3cccnc3)C2c2cccc([N+](=O)[O-])c2)o1 (centres undefined),-,.,-,?,.,?
Nc1nc(=S)c2ncn(C3CCCC3)c2[nH]1,?,-,12.6µM,50.1µM,-[0.501 µM],?
COc1ccc2c(c1)O/C(=C\c1sccc1C)C2=O,-,-,45µM,-,-,-
Cc1ccc(NC(=O)C2=CC(c3cccs3)=NS(=O)(=O)N2C)cc1,-,-,-,-,-,-
CCOC(=O)c1sc2nc(SCC(=O)N(CC)CC)n(CCCN3CCCC3=O)c(=O)c2c1C,-,.,?,-,-,79µM
O=C(CCCCl)NC(=S)Nc1ccc(CN2CCOCC2)cc1,-,-,-,-,50µM,-
CCN(CC)c1ccc(NC(=O)C2=CCN(S(=O)(=O)c3ccc(F)cc3)CC2)c(C)c1,-,-,-,?,11µM,?
Cc1cccc(NC(=O)CN2C(=O)C(c3ccc(F)cc3)=NC23CCCCCC3)c1C,-,.,.,-,-,-
C[C@@H]1NC(=O)c2cc([N+](=O)[O-])cc(I)c2OCC[C@@H](C(N)=O)NC(=O)[C@H](CCCCN)NC1=O,-,-,-,-,45µM,-
NS(=O)(=O)c1ccc(CCNC(=O)CCS(=O)(=O)c2ccc(Br)cc2)cc1,17.8µM,.,-,31.6µM,28.2µM,31.6µM
COc1ccccc1Cn1c(=S)[nH]c2cc(C(=O)NCC(OC)OC)ccc2c1=O,-,.,-,-,-,-
NNC(=O)c1ccc(CSc2n[nH]c(=O)[nH]c2=O)cc1,-,-,-,-,4µM,-
CC(C)Cc1nnc(NC(=O)Cc2cccs2)s1,-,?,-,?,44.7µM,39.8µM
C[C@@H]1C[C@@H]([C@@H](C)CC2CC(=O)NC(=O)C2)C(=O)[C@@H](C)C1,.,.,-,.,-,.
CCc1ccc(-c2nc(CS(=O)CC(=O)NCc3ccc4c(c3)OCO4)c(C)o2)cc1 (centres undefined),-,.,-,-,40µM,-
CCOc1ccc(-c2cc(C(=O)NCc3ccc(OCC)c(OC)c3)[nH]n2)cc1,-,.,.,-,-,-
CN(C)S(=O)(=O)c1cccc(NC(=S)NCCc2ccccn2)c1,-,-,-,-,?,.
Cc1ccnn1-c1ccc(C(=O)OCC(=O)Nc2ccc(F)cc2)cc1,-,-,.,-,-,-
Cc1[nH]c2ccccc2c1C(=O)C(C)OC(=O)c1ccc(NC(=O)CC#N)cc1 (centres undefined),-,-,.,-,-,-
SMILES,HP1b chromo inh,L3MBTL1 inh,Sfp PPTase inh,JMJD2A Tudor inh,G9a inh,BAZ2B inh
CCCn1c(=S)[nH]c2cc(C(=O)N(CCO)Cc3ccccc3)ccc2c1=O,-,.,-,-,.,-
O=C(CN1C(=O)COc2ccc(S(=O)(=O)N3CCCC3)cc21)Nc1cccc(F)c1,-,.,-,-,-,-
Cc1nn(-c2ccccc2)c(C)c1/C=N/n1c(-c2ccc(Cl)cc2)n[nH]c1=S,-,-,-,?,5µM,-
COc1cc(Cc2nccc3cc(OC)c(OC)cc23)c(S(=O)(=O)O)cc1OC,-,.,-,-,-,-
CC(C)c1ccc(NS(=O)(=O)c2ccc3nc(-c4ccccc4)[nH]c3c2)cc1,-,.,.,-,-,-
Cc1ccc(Nc2nc(N)c([N+](=O)[O-])c(N3CCCC(C)C3)n2)cc1C (centres undefined),?,-,-,25µM,20µM,?
Cc1cc(-c2nnc3n2N=C(c2ccc(-c4ccccc4)cc2)CS3)n[nH]1,-,?,-,-[11.4 µM],?,-
COC(=O)c1nn(-c2cccc(C)c2)c2nnc(Cc3ccc(C)cc3)c(=O)n12,-,-,-,-,-,-
Cc1cc(C)c2c(=O)n(CC(=O)NCCCN3CCOCC3)sc2n1,3.2µM,-,1.3µM,1.1µM,1.3µM,?
CCOC(=O)C1=C(O)/C(=C\c2cccc(OC)c2)N=C1C,-,-,-,-,-,-
Cc1nc2[nH]c(=S)[nH]c2c(=O)[nH]1,-,.,.,20µM,.,.
CCn1ccc(C(=O)NC2C(=O)N3C(C(=O)O)=C(C)CSC23)n1 (centres undefined),-,-,31.6µM,-,22.4µM,?
COc1ccc2nc(NC(=O)C34CC5CC(CC(NC(C)=O)(C5)C3)C4)sc2c1,-,.,-,-,.,-
Cc1cccc([S+](=O)([O-])NC2CCN(C#N)CC2)c1,.,.,.,-,.,.
CCOC(=O)c1ccc(NC(=O)CCc2nc(-c3ccc(Cl)cc3)no2)cc1,-,-,89µM,-,-,-
O=C(CSc1nnc(-c2cccc(Cl)c2)o1)Nc1ccc2c(c1)OCCO2,-,-,-,-,-,-
Cc1c(C(=O)Nc2ccccc2Cl)sc2ncnc(N(C)C3CCCCC3)c12,-,.,.,-,-,-
N[C@@H](Cc1c[nH]c2ccc(O)cc12)C(=O)O,-,-,-,?,8.4µM!,?
COc1ccccc1NS(=O)(=O)c1ccc(NN=C2CCCC2)c([N+](=O)[O-])c1,?,-,-,20µM,25µM,?
COc1cc(OC)c(C(=O)NCc2cccnc2)cc1OC,-,.,-,-,-,-
Cc1cc(C(=O)NCCN2C(=O)S/C(=C\c3cccs3)C2=O)ccc1[N+](=O)[O-],-,-,35.5µM,-,-,-
O=C1c2cccc3c([N+](=O)[O-])c(O)cc(c23)C(=O)N1Nc1ccccc1,?,-,-,?,20µM,?
Cc1noc(C)c1S(=O)(=O)Nc1ccc2c(c1)C(=O)N([C@H](C)CO)C[C@H](C)[C@@H](CN(C)S(=O)(=O)c1ccccc1)O2,-,-,.,-,.,.
CC(C)OCCCN1CN(S(=O)(=O)c2cccs2)c2nc3ccccc3nc21,-,.,-,-,20µM,-
CCCCc1nn2c(=O)cc(COC(=O)c3ccccc3C)nc2s1,-,.,.,-,-,-
Cc1ccc(C2NC(=O)c3sc(=S)n(-c4ccccc4)c3N2)cc1 (centres undefined),-,-,39.8µM,-,?,-
Cc1c(Br)c(-c2n[nH]c(=S)n2Cc2ccco2)nn1C,-,-,-,?,10µM,-
CC(C)CN1CC2(CCN(C(=O)c3cnccn3)CC2)C1,.,.,-,.,-[12.7 µM],.
c1ccc(N2CCN(c3nc4ccccc4n4cnnc34)CC2)cc1,-,.,-,-,-,-
COc1ccc(OC)c(CN2CCN(S(=O)(=O)c3ccccc3)CC2)c1,?,.,.,20µM,-,?
